About 2,100 (3.2%) of roughly 65,000 compounds showed an effect of 50% or more. The median lay at about -52%. Many of the other results were omitted from the sample, so strong results are more common in it than they were.
What follows are compounds tested on Plasmodium falciparum (assay: Screen against P. falciparum Asexual Blood Stage (ABS), at 5uM). Conditions: tested at 5 uM.
Type: functional, Dd2

Point of comparison: CN(C)C(=O)CC1CC2(CCN(Cc3ccco3)CC2)c2ccccc21 (centres undefined), INHIBITION 24.7%. Against it:
- Cc1cccc(NC(=O)c2[nH]nc(C(C)C)c2Br)n1 — higher, 57.6%
- CC(C)c1n[nH]c(C(=O)Nc2ccncc2)c1Br — lower, -163%
- CC(C)c1n[nH]c(C(=O)Nc2cc[nH]n2)c1Br — lower, -208%
- O=S(=O)(c1cccnc1)N1CCN(Cc2nc(-c3cccs3)cs2)CC1 — lower, -29%
- CNS(=O)(=O)CCCN(C)Cc1cc(C)ccc1OC — higher, 26.6%
- COc1ccc(C(=O)NCc2ccco2)nn1 — lower, -126%
- COc1ccccc1C(C)(C)NCc1ccco1 — higher, 65.7%
- COC(=O)c1ccc(CNC(C)(C)c2ccccc2OC)o1 — lower, 1.74%
- COc1ccc(CN(C)C(=O)Cc2c(C)nn(C)c2C)cc1F — lower, -154%
- Cc1noc([C@@H]2C[C@H]3CN(Cc4scnc4C)C[C@H]3O2)n1 — lower, -40.7%
- CC(C)n1c(=O)c2sccc2n(CC(=O)Nc2ccccc2)c1=O — lower, -27.6%
- Cc1ccc(N2C[C@@H]3CN(C(=O)c4ccccc4)CCO[C@@H]3C2)nn1 — lower, -12.5%
- CS(=O)(=O)NCC1CCCCN1Cc1cccc(C#N)c1 (centres undefined) — lower, -92.3%
- CN(C)c1ccccc1CN1CCCCC1CNS(C)(=O)=O (centres undefined) — higher, 60.5%
- CS(=O)(=O)NCC1CCCCN1Cc1ccccc1C#N (centres undefined) — lower, -34.1%
- O=c1ccc2c([nH]1)CCC(NCc1ccc3c(c1)OCO3)C2 (centres undefined) — lower, -104%
- Cc1cccc2c(CCNC(=O)NCC[S+](C)[O-])c[nH]c12 (centres undefined) — lower, -103%
- Cc1cccc2c(CCNC(=O)NCCC[S+](C)[O-])c[nH]c12 (centres undefined) — lower, -85.3%
- Cc1cccc2c(CCNC(=O)[C@H](N)c3ccccc3)c[nH]c12 — higher, 61.2%
- CN(Cc1ccc2c(c1)OCCO2)Cc1nnnn1-c1ccccc1 — lower, -39.1%
- CCC1CN(Cc2c(O)ccc3oc4c(c23)CCCC4)CCO1 (centres undefined) — higher, 60%
- Oc1ccc2oc3c(c2c1CN1CCOCC1)CCCC3 — lower, 19.1%
- NC(=O)C1CN(Cc2c(O)ccc3oc4c(c23)CCCC4)CCO1 (centres undefined) — lower, -23.1%
- CN(Cc1ccccc1)c1ncccc1CNC1CCSCC1 — higher, 26.2%
- CN(Cc1ccccc1)c1ncccc1CNC1CCCC1 — higher, 65.6%
- CC(=O)N1CCC(NCc2cccnc2N(C)Cc2ccccc2)CC1 — lower, -57.8%
- CCc1nnsc1C(=O)NCc1nnc2n1CCC2 — lower, -217%
- Cc1ccc(N2CC3(COCCN(Cc4ccccn4)C3)OCC2=O)s1 (centres undefined) — lower, -89.9%
- COc1c(CNC2CCSc3ccc(F)cc32)c(C)nn1C (centres undefined) — lower, -115%
- CC1CCCN(Cc2csc(-c3ncccn3)n2)CC1 (centres undefined) — lower, -29.2%
- CC(=O)NC1CCCN(Cc2csc(-c3ncccn3)n2)C1 (centres undefined) — lower, -89.8%
- c1cnc(-c2nc(CN3CCCC(N4CCCC4)C3)cs2)nc1 (centres undefined) — higher, 51.7%
- O=C(NC1CC1)C1CCc2nnc(C3CC3)n21 (centres undefined) — lower, -100%
- c1ccc(OCC2CC3(CCN(CC4CCOCC4)CC3)CO2)nc1 (centres undefined) — lower, -83.4%
- Cc1cc(C)nc(Nc2cc(C)nc(C3CCN(C(=O)CO)C3)n2)n1 (centres undefined) — lower, -74.1%
- CC1CN(Cc2ccccc2Cn2cccn2)CCN1C (centres undefined) — higher, 48.4%
- c1ccc(Cn2cccn2)c(CN2CCCCC2CCn2ccnc2)c1 (centres undefined) — higher, 64.4%
- CN(C)[C@H]1CCCCN(Cc2ccccc2Cn2cccn2)C1 — higher, 51%
- CN(C)CCC1CCCCN1Cc1cnc(-c2ccccn2)nc1 (centres undefined) — higher, 38.9%
- Cc1ccc2nc(CN3CCCCC3CCn3cccn3)cn2c1 (centres undefined) — lower, -63.2%
- Fc1cccc(-n2ccc(CN3CCCC3Cn3cccn3)n2)c1 (centres undefined) — lower, 4.96%
- Fc1cccc(-n2ccc(CN3CCCCC3Cn3cncn3)n2)c1 (centres undefined) — lower, -44.8%
- Fc1ccc(-n2cccn2)c(CN2CCCCC2CCn2ccnc2)c1 (centres undefined) — lower, 7.69%
- c1ccc(-c2ncc(CN3CCCCC3CCn3cccn3)cn2)nc1 (centres undefined) — higher, 51%
- CN(C)C1CCCN(Cc2cccc(Cn3cccn3)c2)CC1 (centres undefined) — higher, 34%
- c1cnn(CCC2CCCCN2Cc2cnc(C3CCCCC3)nc2)c1 (centres undefined) — lower, -9.85%
- Fc1cccc(-n2cc(CN3CCCCC3CCn3ccnc3)cn2)c1 (centres undefined) — higher, 68.9%
- CCc1cnc(N2CCC3(CCN(Cc4cccc(C)c4)C3=O)C2)nc1 (centres undefined) — higher, 44.1%
- CN(Cc1cccnc1)Cc1cncc2c1CCN(c1ccccn1)C2 — lower, -26.1%
- CCc1[nH]c2c(CNc3cnccn3)cc(F)cc2c1C — lower, -64.1%
- CN1CCNCC(Cc2cnc3ccccc3c2)C1 (centres undefined) — lower, -67.9%
- COCCCNC(=O)c1cc(C(C)C)nc(N2CCCC2)n1 — lower, -93.7%
- CCN(CC)CCNC(=O)c1cc(C(C)C)nc(N2CCCC2)n1 — lower, -32.6%
- CC(C)c1cc(C(=O)NCCCN(C)C)nc(N2CCCC2)n1 — higher, 52.7%
- NCCSc1nccc(-c2cnc(C3CC3)nc2-c2ccco2)n1 — lower, -39.7%
- CC(C)c1ncc2c(n1)CN(Cc1nnc(Cc3ccccc3)o1)CC2 — lower, -45.2%
- CCC(NC(=O)CN(C)Cc1ccc(C)o1)c1ccc(C)cc1 (centres undefined) — higher, 50.9%
- CCc1ccc(C(C)NC(=O)CN(C)Cc2ccc(C)o2)cc1 (centres undefined) — lower, 13.3%
- CCC(NC(=O)CN(C)Cc1ccc(C)o1)c1ccc(Br)cc1 (centres undefined) — higher, 37.3%
- N#Cc1ccc(CN2CC3(CCCCN3c3cccnc3)CC2=O)cc1 (centres undefined) — lower, 7.75%
- CC(C)(C#N)c1ccccc1CN1CCC(N2CCCC2=O)CC1 — lower, -50.6%
- Cc1cccc(-c2nccnc2C2CCN(C)CC2)c1C — higher, 54.2%
- Cc1cccc(-c2nccnc2C2CCCN(C)C2)c1C (centres undefined) — lower, 2.65%
- COc1ccccc1-c1nccnc1C1CCN(C(C)=O)CC1 — lower, -20.5%
- O=C(O)[C@@H]1CN(C(=O)Cc2ccccc2Cl)C[C@H]1C1CC1 — lower, -94%
- CNC(=O)N1C[C@@H]2C[C@H](C(=O)Nc3cccnc3)[C@H](C1)O2 — lower, -142%
- Cn1cnnc1C1CCN(C(=O)c2cc3c(s2)CCCC3)CC1 — lower, -21.6%
- CN(C)C1Cc2ccccc2N(S(=O)(=O)c2ccccc2C#N)C1 (centres undefined) — higher, 56.6%
- CN(Cc1nnc(C2CC2)n1C)S(=O)(=O)c1ccccc1C#N — lower, -108%
- COc1ccccc1S(=O)(=O)N1CC(N(C)C)Cc2ccccc21 (centres undefined) — higher, 64.1%
- COc1ccccc1S(=O)(=O)N1CCC2(CC1)[C@H](O)C[C@@H]2O — lower, -62.3%
- COc1cc(F)c(S(=O)(=O)N2CCN(C)Cc3ccccc32)cc1OC — lower, 13.8%
- CN(C)C1Cc2ccccc2N(S(=O)(=O)c2ccc(C#N)cc2)C1 (centres undefined) — higher, 49.9%

Source: ChEMBL document CHEMBL4513216, “Probing the Open Global Health Chemical Diversity Library for Multistage-Active Starting Points for Next-Generation Antimalarials” (ACS Infect Dis, 2020)
